Source: PubChem
ELG1 DNA repair: inhibitors of ELG1-dependent DNA repair in HEK293T cells; HEK293T ELG1-luciferase reporter, luminescence, 16 h; DNA damage induced by 5-fluorouridine; Potency, µM (highest dose often 46.1 µM), for the others: at the top dose activity change, negative = inhibition, hits mostly inhibitors; 330,000 compounds, 2.3% hits; AID 504467; also: % is scaled to controls: 0 for no effect and ±100 for the full control effect; nearly all actives have a fitted effect of over 55% in size
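DMSO vehicle served as the neutral condition. Each well held 2,000 cells given 5-fluorouridine plus compound; after 16 hr at 37 °C/5% CO2, ONE-Glo was added and luciferase measured 30 min later.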
SMN2 splice up: enhancers of SMN2 splice variant expression; HEK293 SMN2-luciferase splicing reporter, luminescence, 30-36 h; Potency, µM (highest dose often 46.1 µM), for the others: top-dose activity change, positive = activation, usual class: activators; 210,000 compounds, 2.8% hits; AID 1458; also: % of control where 0% means no effect; nearly all actives have a fitted effect of over 55% in size
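qHTS luciferase splicing reporter: luminescence rises when SMN2 exon 7 is included in transfected HEK293 cells. Compound exposure lasted 30-36 h at 37C, with 4.5 mM final sodium butyrate as control, followed by a ONE-Glo read.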
FLuc modulator: inhibits or activates purified firefly luciferase, miR-21 counter-screen. P08659. purified FLuc, Km substrates, luminescence inhibition. Potency, µM (highest dose often 57.5 µM), for the others: top-dose activity change, negative = inhibition, most hits filed as inhibitors. 360,000 compounds, 6.9% hits;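 also: plate controls were vehicle for no effect and reference inhibitor for full effect; nearly all actives have a fitted effect of over 55% in size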
Target sequence (P08659 whole entry, looked up): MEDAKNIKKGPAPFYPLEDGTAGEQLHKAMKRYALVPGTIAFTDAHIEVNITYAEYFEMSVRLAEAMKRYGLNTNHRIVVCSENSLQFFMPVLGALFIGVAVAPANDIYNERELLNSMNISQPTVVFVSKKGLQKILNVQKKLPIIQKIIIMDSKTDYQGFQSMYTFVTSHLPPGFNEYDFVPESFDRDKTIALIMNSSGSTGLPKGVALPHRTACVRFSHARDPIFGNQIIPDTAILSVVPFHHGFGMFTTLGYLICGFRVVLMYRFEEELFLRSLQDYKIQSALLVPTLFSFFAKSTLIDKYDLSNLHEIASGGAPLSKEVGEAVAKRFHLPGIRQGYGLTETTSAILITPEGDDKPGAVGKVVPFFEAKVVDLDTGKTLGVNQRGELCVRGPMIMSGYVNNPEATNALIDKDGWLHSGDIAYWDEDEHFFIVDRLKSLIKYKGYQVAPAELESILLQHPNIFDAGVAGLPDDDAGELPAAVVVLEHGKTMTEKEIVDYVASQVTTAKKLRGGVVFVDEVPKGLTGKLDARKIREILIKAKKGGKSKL
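Purified P. pyralis luciferase (10nM final) with 10uM D-luciferin and 10uM ATP (Km levels) in 50mM Tris acetate pH 7.5, 10mM Mg acetate, 0.01% Tween-20, 0.05% BSA; qHTS 6-point titration, ~60 µM downward; luminescence read.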
NPC1 promoter act: activators of NPC1 promoter; Potency, µM (doses to about 9.22 µM), for inactives: at the top dose activation, actives largely listed as activators; AID 485313; Huh7 NPC1 promoter luciferase reporter, 24 h; 320,000 compounds, 2.4% hits; also: % of control where 0% means no effect; nearly all actives have a fitted effect of over 60% in size
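Stably transfected Huh7 (NPC1 promoter→luciferase), 1500 cells/well in Opti-MEM + 10% FBS, 2 h settle, then compound 24 h at 37 °C. Luminescence after 10 min with Amplite reagent.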
ELG1 genotox: induces genotoxicity in HEK293T cells with luciferase-tagged ELG1; HEK293T ELG1-luciferase reporter, luminescence, 16 h; Potency, µM (highest dose often 46 µM), without a hit: at the top dose activity change, positive = activation, most hits filed as activators; 330,000 compounds, 1.3% hits; also: % of control where 0% means no effect; nearly all actives have a fitted effect of over 60% in size
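Genotoxic stress is detected as increased luminescence from luciferase-tagged ELG1 in HEK293T cells, measured with ONE-Glo after a 16 hr treatment at 37 °C.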
Rab9 promoter act: activates the Rab9 promoter. Potency, µM (series often up to 9.22 µM), for the others: top-dose activation, negative = inhibition, hits mostly activators. Huh7 Rab9 promoter-luciferase reporter, luminescence, 24 h. 320,000 compounds, 2.8% hits. AID 485297; also: % of control where 0% means no effect; nearly all actives have a fitted effect of over 60% in size
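Cell-based reporter: Huh7 stable for Rab9 promoter-driven luciferase, plated in reduced-serum medium with 10% FBS at 1500 cells/well, compound-treated 24 h at 37 °C, luminescence read after 10 min reagent.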
Active calls of the source: *; ? = inconclusive; . = not tested or not shown; [ ] = remark or other dose. Most compounds without a hit are left out; they make up all but 9.2% or so of the library. Calls follow the shape of the dose curve; as a rule, active = well fitted curve in the direction sought with a large enough effect; inconclusive = small, poorly fitted or top-dose-only effect, or another doubt; inactive = no such curve, though single readings can be large; an effect the other way counts as inactive or inconclusive. Potency is read from the fitted curve at half-maximal effect.

SMILES	ELG1 DNA repair	SMN2 splice up	FLuc modulator	NPC1 promoter act	ELG1 genotox	Rab9 promoter act
O=C(CNC(=O)c1ccccc1O)N/N=C/c1cc(Br)ccc1OC(=O)/C=C/c1ccco1	4.11µM*	-103.4%	-10.8%	-40.2%	-4.4%	-23.1%
Cc1ccc(-n2c(C)nc3c(cnn3-c3ccccc3C)c2=O)cc1F	.	-5.5%	-10.6%	.	.	.
O=C(N/N=C/c1ccc(OC(=O)c2ccccc2Cl)cc1)c1cc(O)cc(O)c1	-3.6%	.	?	-4.2%	0.9%	4.2%
Cn1c(=O)c(/C=C/c2ccc(F)cc2)nc2ccccc21	?	.	6.75µM*	-30.3%	8.5%	-29.9%
C/C(N)=C(/C#N)C(=O)CSc1nnc(Nc2cccc(C)c2)s1	?	15.8µM*	5.36µM*	?	?	?
Cc1ccc(NC(=O)c2ccccc2OCC(=O)Nc2ccccc2F)cc1S(=O)(=O)N(C)C	?	.	7.57µM*	8.0%	0.3%	19.2%
CCOC(=O)c1c(C)[nH]c(C(=O)COC(=O)c2ccc(O)cc2)c1C	14.4%	.	-15.2%	16.1%	5.2%	29.9%
CCN(CC)C1CCN(Cc2cn[nH]c2-c2ccc(OC)c(F)c2)C1 (stereo not given)	-15.3%	.	-1.3%	-1.7%	1.8%	10.7%
c1ccc(CSc2nnc(NC3=NCCCCC3)s2)cc1	0.0%	15.1%	16.9µM*	?	?	3.98µM*
CCN(CC(=O)Nc1ccc2c(c1)OCCO2)C(=O)/C=C/c1ccc(OC)c(OC)c1	4.1%	.	-0.1%	-5.4%	2.8%	1.0%
NC(=O)[C@@H]1CCCN1C(=O)c1ccc2oc(CCc3ccccc3)nc2c1	?	.	-19.0%	?	?	?
COc1cc(C2NC(=O)CCC2[N+](=O)[O-])c(OC)cc1Br (stereo not given)	6.6%	.	-1.1%	-1.0%	-1.7%	-1.0%
CCN1CCN(c2cc(C)c3cc(NC(=O)c4ccc5c(c4)OCO5)ccc3n2)CC1	?	8.5%	?	-3.7%	0.3%	-4.8%
CCCCOc1ccc(S(=O)(=O)Nc2cccc(-c3ccc(N4CCOCC4)nn3)c2)cc1	.	.	13.5µM*	.	.	.
COc1cc(NC(=O)Cc2ccccc2)c(C(=O)O)cc1OC	-4.0%	.	-15.0%	-1.5%	4.1%	-3.9%
Cc1cccc(-c2noc(-c3ccc4c(c3)OCO4)n2)c1	10.0%	.	-17.5%	-2.8%	2.6%	-1.3%
COc1ccc(CC(=O)Nc2nc(-c3ccccc3)c(C(C)=O)s2)cc1OC	18.3µM*	.	-1.7%	-0.5%	-2.2%	-9.7%
O=C(Nc1nc2c(F)cc(F)cc2s1)c1ccc([N+](=O)[O-])o1	?	.	16.9µM*	2.24µM*	-0.9%	1.58µM*
CCN1CCN(Cc2c(O)ccc3c2O/C(=C\C=C\c2ccccc2OC)C3=O)CC1	-3.5%	3.6%	4.78µM*	-1.2%	-0.6%	2.3%
Cc1sc2nc(SCC(=O)Nc3ccc(S(=O)(=O)NCCCC(=O)O)cc3)[nH]c(=O)c2c1C	-14.4%	.	16.9µM*	-5.8%	-0.4%	-11.8%
O=C(/C=C\Nc1ccc2c(c1)OCO2)c1ccc(Cl)s1	?	3.55µM*	0.239µM*	0.398µM*	0.82µM*	0.316µM*
Cc1ccc(-c2noc(-c3ccccc3NC(=O)C3CC(=O)N(c4ccc(C)cc4)C3)n2)cc1 (stereo not given)	.	.	-6.5%	.	.	.
COc1cc(OC)c(OC)cc1CN1CCN(C(=O)CC(C)C)CC1	-23.5%	.	-0.6%	-5.2%	?	-3.6%
O=C(c1cnn2c(C(F)(F)F)cc(-c3cccs3)nc12)N1CCN(C(c2ccccc2)c2ccccc2)CC1	5.8µM*	-16.8%	2.2%	-8.2%	-3.4%	-2.2%
Cc1cc(C)c(S(=O)(=O)/N=C2\C=C(NS(=O)(=O)c3ccccc3)C(=O)c3ccccc32)c(C)c1	-6.2%	.	-15.8%	10.4%	1.6%	9.7%
SMILES	ELG1 DNA repair	SMN2 splice up	FLuc modulator	NPC1 promoter act	ELG1 genotox	Rab9 promoter act
O=C(/C=C/c1ccc2c(c1)OCO2)Nc1c(C(=O)O)[nH]c2ccccc12	28.7%	-0.7%	7.57µM*	8.3%	-1.8%	-1.5%
COc1ccccc1NC(=O)Nc1nc2ccc(S(N)(=O)=O)cc2s1	?	.	?	?	?	3.98µM*
Cc1nc2ccc(N=NC3=C(O)CCCC3=O)cc2s1	?	?	10.7µM*	4.9%	?	-2.9%
Cc1nc2ccc(N=NC3=C(O)CC(C)(C)CC3=O)cc2s1	?	?	4.26µM*	-2.2%	?	1.6%
CC(C)CC(=O)N(c1nnc(-c2cccnc2)s1)C1CCCC1	7.0%	.	1.6%	-1.5%	-0.8%	0.7%
CSCC[C@@H](C(=O)Nc1cccc(F)c1)N1Cc2ccccc2C1=O	.	1.4%	4.0%	.	.	.
CCn1nnnc1SCC(=O)Nc1nc2ccc(OC)cc2s1	?	20.2%	12µM*	22.9%	1.6%	19.9%
COc1ccc(CN(C)CC(=O)Nc2cc(OC)c([N+](=O)[O-])cc2C)c(OC)c1	16.4µM*	-38.2%	4.7%	-3.2%	-9.0%	-6.8%
COc1ccc(S(=O)(=O)n2cccc2)c(OC)c1	0.0%	.	-2.2%	1.3%	4.4%	4.0%
Cc1nn(-c2ccccc2)c(Cl)c1/C=N/Nc1nncc(=O)[nH]1	-0.8%	.	15.1µM*	2.7%	10.7%	-2.5%
Cc1cc2nnc(SCC(=O)Nc3cc(S(=O)(=O)N4CCOCC4)ccc3Cl)n2c2ccccc12	18.4µM*	-21.9%	-19.8%	-3.0%	-7.6%	-0.2%
O=C(CSc1nc2c(c(=O)[nH]1)CCC2)Nc1ccccc1F	.	.	-2.2%	.	.	.
COc1ccc(CCN2C(=O)c3[nH]nc(-c4ccccc4O)c3C2c2ccccc2)cc1OC (stereo not given)	13µM*	-17.4%	11.5%	0.3%	-18.5%	-0.4%
CCn1ccnc1CN1CCc2c([nH]c3ccccc23)C1C(C)(C)C (stereo not given)	-14.3%	.	3.6%	-2.7%	-9.6%	-2.7%
O=C(N=Nc1c(O)n(Cc2ccccc2)c2ccccc12)c1ccncc1	18.3µM*	.	23.9µM*	11.5%	-6.3%	8.2%
Cc1ccc(NC(=O)c2ccco2)c(NC(=O)Cc2cccs2)c1	-4.2%	17.6%	3.5%	-1.3%	0.3%	-0.1%
C/C(=N/NC(=O)c1cc2ccccc2cc1O)c1ccco1	?	.	5.36µM*	2.82µM*	?	1.58µM*
O=C(O)c1cccc(NC(=O)c2cc(NC(=O)c3ccccc3)cc(NC(=O)c3ccccc3)c2)c1	17.8%	.	?	0.4%	6.1%	3.1%
O=C(CCCN1C(=O)c2cccc3cccc(c23)C1=O)N1CCN(c2ccccc2)CC1	?	-25.6%	-2.2%	3.1%	-1.3%	-3.3%
COc1cc(/C=C/C(=O)c2ccc([N+](=O)[O-])o2)ccc1O	?	.	?	-36.4%	?	-37.2%
CCC1CN(C(=O)Nc2ccc(Br)cc2F)c2ccccc2S1 (stereo not given)	.	.	-1.8%	.	.	.
Cc1cccc(-c2nc(S(=O)(=O)c3ccc(Cl)cc3)c(N3CCCCCC3)o2)c1	.	-2.2%	0.1%	.	.	.
COc1cccc(NC(=O)c2ccccc2F)c1	?	.	6.01µM*	3.98µM*	4.61µM*	3.55µM*
COc1ccc(-n2ncc3c(NCc4cccnc4)ncnc32)cc1	?	.	6.75µM*	1.26µM*	?	1µM*
